According to PubChem BioAssay (EPA / NIEHS):
Active and inactive are the calls of the source. The calls were made as follows: active = hit-call score of the fitted dose curve at least 0.9, where 1 is the maximum; inactive = score below 0.9.

What was measured:
Conditions in all cases: mRNA level, 48 h; actives raise or lower the signal
[1] = read-out: CYP2C9 (gene 1559); experiment: LTEA_HepaRG_CYP2C9: Life Technologies and Expression Analysis (LTEA) Assay for CYP2C9 using HepaRG (AID 2283484)
Summary of the method: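 Differentiated human HepaRG cells in serum-free induction medium were exposed 48 h to chemicals in 8-point half-log series from 100 uM (0.5% DMSO), in duplicate. CYP2C9 mRNA was measured by qRT-PCR, normalized to ACTB/GAPDH/POLR2A, with bidirectional fitting versus DMSO.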

[2] = read-out: CYP2E1 (gene 1571); experiment: LTEA_HepaRG_CYP2E1: Life Technologies and Expression Analysis (LTEA) Assay for CYP2E1 using HepaRG (AID 2283485)
Summary of the method: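 HepaRG cells, plated 48 h, then exposed 48 h in serum-free induction medium to eight half-log concentrations from 100 uM in 0.5% DMSO, duplicate. CYP2E1 mRNA by qRT-PCR, normalized to ACTB/GAPDH/POLR2A; bidirectional fit versus DMSO.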

[3] = read-out: CYP4A11 (gene 1579); experiment: LTEA_HepaRG_CYP4A11: Life Technologies and Expression Analysis (LTEA) Assay for CYP4A11 using HepaRG (AID 2283486)
Summary of the method: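 Readout is CYP4A11 transcript level by qRT-PCR, normalized to three housekeeping genes and fitted bidirectionally against 0.5% DMSO. Human HepaRG cells were treated 48 h, in duplicate, with an 8-point half-log series topping at 100 uM.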

[4] = read-out: Cytochrome P450 3A4 (Homo sapiens) (UniProt P08684); experiment: LTEA_HepaRG_CYP3A4: Life Technologies and Expression Analysis (LTEA) Assay for CYP3A4 using HepaRG (AID 2283487)
Summary of the method: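 HepaRG, 48 h exposure, 8-pt CRC from 100 uM (half-log), 0.5% DMSO, duplicates; serum-free induction medium. Readout: CYP3A4 mRNA, qRT-PCR, ACTB/GAPDH/POLR2A normalization. Bidirectional fit vs DMSO.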

[5] = read-out: DNA damage-inducible transcript 3 (DDIT3), DDIT3 (gene 1649); experiment: LTEA_HepaRG_DDIT3: Life Technologies and Expression Analysis (LTEA) Assay for DNA damage-inducible transcript 3 (DDIT3) using HepaRG (AID 2283488)
Summary of the method: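 HepaRG cells, 48 h after plating, exposed 48 h in serum-free induction medium to 8 half-log concentrations up to 100 uM in 0.5% DMSO, in duplicate. DDIT3 mRNA measured by TaqMan qRT-PCR, normalized to ACTB, GAPDH and POLR2A. Fitted bidirectionally against DMSO.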

[6] = read-out: Pro-epidermal growth factor (Homo sapiens) (UniProt P01133); experiment: LTEA_HepaRG_EGF: Life Technologies and Expression Analysis (LTEA) Assay for Epidermal growth factor (EGF) using HepaRG (AID 2283489)
Summary of the method: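 EGF transcript measured by Fluidigm TaqMan qRT-PCR with three housekeeping genes for normalization, 48 h after dosing HepaRG cultures in duplicate (top 100 uM, half-log steps, 0.5% DMSO vehicle). Gain or loss relative to DMSO fitted.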

[7] = read-out: Early growth response protein 1 (EGR1) transcription factor, EGR1 (gene 1958); experiment: LTEA_HepaRG_EGR1: Life Technologies and Expression Analysis (LTEA) Assay for Early growth response protein 1 (EGR1) transcription factor using HepaRG (AID 2283490)
Summary of the method: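 Differentiated HepaRG cells in serum-free induction medium exposed 48 hours, duplicate, to 8 half-log concentrations up to 100 uM in 0.5% DMSO. EGR1 mRNA measured by TaqMan qRT-PCR, normalized to ACTB, GAPDH, POLR2A; bidirectional fit versus DMSO.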

[8] = read-out: Ezrin (EZR), EZR (gene 7430); experiment: LTEA_HepaRG_EZR: Life Technologies and Expression Analysis (LTEA) Assay for Ezrin (EZR) using HepaRG (AID 2283491)
Summary of the method: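 Read-out is EZR transcript level by qRT-PCR, normalized to three housekeeping genes and fitted bidirectionally against the DMSO control. Human HepaRG cells received test chemicals for 48 h at eight half-log concentrations up to 100 uM in 0.5% DMSO.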

[9] = read-out: Cytochrome P450 3A7 (Homo sapiens) (UniProt P24462); experiment: LTEA_HepaRG_CYP3A7: Life Technologies and Expression Analysis (LTEA) Assay for CYP3A7 using HepaRG (AID 2283492)
Summary of the method: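 CYP3A7 transcript measured by qRT-PCR (ACTB, GAPDH, POLR2A normalization) after 48 h chemical exposure of HepaRG cells in duplicate. Eight half-log concentrations, maximum 100 uM, 0.5% DMSO vehicle; bidirectional curve fitting against DMSO baseline.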

[10] = read-out: CYP3A5 (gene 1577); experiment: LTEA_HepaRG_CYP3A5: Life Technologies and Expression Analysis (LTEA) Assay for CYP3A5 using HepaRG (AID 2283493)
Summary of the method: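 HepaRG cells, plated 48 h then in serum-free induction medium, dosed in duplicate for 48 h with eight half-log concentrations up to 100 uM in 0.5% DMSO. Gene mRNA by Fluidigm TaqMan qRT-PCR, normalized to ACTB, GAPDH, POLR2A.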

[11] = read-out: Fatty Acid-Binding Protein 1 (FABP1), FABP1 (gene 2168); experiment: LTEA_HepaRG_FABP1: Life Technologies and Expression Analysis (LTEA) Assay for Fatty Acid-Binding Protein 1 (FABP1) using HepaRG (AID 2283494)
Summary of the method: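 Differentiated human HepaRG cells exposed 48 h in serum-free induction medium to eight half-log concentrations up to 100 uM (0.5% DMSO), duplicate. FABP1 mRNA by qRT-PCR, normalised to ACTB, GAPDH, POLR2A; bidirectional fitting against DMSO.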

[12] = read-out: Cytochrome P450 4A22 (Homo sapiens) (UniProt Q5TCH4); experiment: LTEA_HepaRG_CYP4A22: Life Technologies and Expression Analysis (LTEA) Assay for Cytochrome P450 4A22 (CYP4A22) using HepaRG (AID 2283495)
Summary of the method: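 Gene expression measured by qRT-PCR against three housekeeping genes (ACTB, GAPDH, POLR2A), with gain or loss fitted relative to 0.5% DMSO vehicle. HepaRG cultures received 48 h chemical treatment, top concentration 100 uM, half-log steps, duplicate wells.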

[13] = read-out: Cytochrome P450 7A1 (Homo sapiens) (UniProt P22680); experiment: LTEA_HepaRG_CYP7A1: Life Technologies and Expression Analysis (LTEA) Assay for Cytochrome P450 7A1 (CYP7A1) using HepaRG (AID 2283496)
Summary of the method: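 HepaRG cells plated 48 h, then switched to serum-free induction medium and exposed in duplicate for 48 h to 8-point half-log series from 100 uM in 0.5% DMSO. CYP7A1 mRNA by qRT-PCR (TaqMan), normalized to ACTB/GAPDH/POLR2A; bidirectional fit versus DMSO.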

[14] = read-out: Glutathione S-Transferase (GSTA2), GSTA2 (gene 2939); experiment: LTEA_HepaRG_GSTA2: Life Technologies and Expression Analysis (LTEA) Assay for Glutathione S-Transferase (GSTA2) using HepaRG (AID 2283497)
Summary of the method: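 Differentiated human HepaRG cells were exposed in duplicate for 48 h in serum-free induction medium, 8 points from 100 uM top in half-log steps, 0.5% DMSO. GSTA2 mRNA was measured by TaqMan qRT-PCR, normalized to ACTB, GAPDH and POLR2A; bidirectional fit versus DMSO.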

[15] = read-out: Glutamate-cysteine ligase catalytic (GCLC), GCLC (gene 2729); experiment: LTEA_HepaRG_GCLC: Life Technologies and Expression Analysis (LTEA) Assay for Glutamate-cysteine ligase catalytic (GCLC) using HepaRG (AID 2283498)
Summary of the method: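 Differentiated HepaRG cells exposed 48 h in serum-free induction medium, eight-point half-log series topping at 100 uM in 0.5% DMSO, duplicates. GCLC mRNA by qRT-PCR normalized to ACTB, GAPDH and POLR2A, fitted bidirectionally versus DMSO.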

[16] = read-out: growth arrest and DNA damage 45 (GADD45G), GADD45G (gene 10912); experiment: LTEA_HepaRG_GADD45G: Life Technologies and Expression Analysis (LTEA) Assay for growth arrest and DNA damage 45 (GADD45G) using HepaRG (AID 2283499)
Summary of the method: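 GADD45G transcript level by qRT-PCR (housekeeping-normalized: ACTB, GAPDH, POLR2A) after 48 h chemical treatment of a single HepaRG lot in serum-free induction medium; eight-point half-log series up to 100 uM in 0.5% DMSO, duplicates, up- or down-regulation scored.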

[17] = read-out: Glutamate-cysteine ligase regulatory (GCLM), GCLM (gene 2730); experiment: LTEA_HepaRG_GCLM: Life Technologies and Expression Analysis (LTEA) Assay for Glutamate-cysteine ligase regulatory (GCLM) using HepaRG (AID 2283500)
Summary of the method: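 Differentiated HepaRG cells exposed 48 h in serum-free induction medium to eight half-log concentrations up to 100 uM (0.5% DMSO). GCLM mRNA by TaqMan qRT-PCR, normalized to ACTB, GAPDH and POLR2A; bidirectional fit versus DMSO.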

[18] = read-out: Glutathione S-transferase M3 (GSTM3), GSTM3 (gene 2947); experiment: LTEA_HepaRG_GSTM3: Life Technologies and Expression Analysis (LTEA) Assay for Glutathione S-transferase M3 (GSTM3) using HepaRG (AID 2283501)
Summary of the method: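 GSTM3 transcript levels came from Fluidigm TaqMan qRT-PCR normalized to three housekeeping genes, fitted in both directions against DMSO. HepaRG cultures received chemicals for 48 h in serum-free induction medium (0.5% DMSO), 8 half-log concentrations up to 100 uM, duplicate.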

[19] = read-out: Heat shock 70 kDa protein 1 (HSPA1A), gene 3303; experiment: LTEA_HepaRG_HSPA1A: Life Technologies and Expression Analysis (LTEA) Assay for Heat shock 70 kDa protein 1 (HSPA1A) using HepaRG (AID 2283502)
Summary of the method: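 Human HepaRG cells in serum-free induction medium were exposed in duplicate for 48 h to 8 half-log concentrations, highest 100 uM, in 0.5% DMSO. HSPA1A mRNA read by TaqMan qRT-PCR, normalized to ACTB, GAPDH, POLR2A, fitted bidirectionally against DMSO.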

[20] = read-out: Hypoxia-inducible factor 1-alpha (Homo sapiens) (UniProt Q16665); experiment: LTEA_HepaRG_HIF1A: Life Technologies and Expression Analysis (LTEA) Assay for Hypoxia-inducible factor 1 (HIF1A) Trancription factor using HepaRG (AID 2283503)
Summary of the method: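 Differentiated HepaRG cells in serum-free induction medium exposed 48 h, in duplicate, to 8-point half-log series from 100 uM in 0.5% DMSO. HIF1A mRNA measured by TaqMan qRT-PCR, normalized to ACTB/GAPDH/POLR2A, fitted bidirectionally versus DMSO.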

Measured: AC50

Chain of Cytochrome P450 3A4 (Homo sapiens) (P08684 whole entry, looked up): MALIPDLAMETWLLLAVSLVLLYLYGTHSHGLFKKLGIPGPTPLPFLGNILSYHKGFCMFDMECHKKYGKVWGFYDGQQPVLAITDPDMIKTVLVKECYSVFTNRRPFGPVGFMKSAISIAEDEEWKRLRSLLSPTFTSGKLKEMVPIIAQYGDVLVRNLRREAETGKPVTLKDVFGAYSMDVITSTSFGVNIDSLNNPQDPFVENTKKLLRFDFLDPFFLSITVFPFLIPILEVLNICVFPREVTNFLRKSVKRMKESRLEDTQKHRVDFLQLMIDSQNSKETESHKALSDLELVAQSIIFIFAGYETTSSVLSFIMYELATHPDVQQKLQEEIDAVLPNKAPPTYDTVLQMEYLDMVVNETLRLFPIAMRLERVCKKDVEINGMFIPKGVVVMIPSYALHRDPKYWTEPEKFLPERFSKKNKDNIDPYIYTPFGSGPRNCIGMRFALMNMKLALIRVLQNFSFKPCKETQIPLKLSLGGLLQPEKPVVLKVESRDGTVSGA
Chain of Hypoxia-inducible factor 1-alpha (Homo sapiens) (Q16665 whole entry, looked up): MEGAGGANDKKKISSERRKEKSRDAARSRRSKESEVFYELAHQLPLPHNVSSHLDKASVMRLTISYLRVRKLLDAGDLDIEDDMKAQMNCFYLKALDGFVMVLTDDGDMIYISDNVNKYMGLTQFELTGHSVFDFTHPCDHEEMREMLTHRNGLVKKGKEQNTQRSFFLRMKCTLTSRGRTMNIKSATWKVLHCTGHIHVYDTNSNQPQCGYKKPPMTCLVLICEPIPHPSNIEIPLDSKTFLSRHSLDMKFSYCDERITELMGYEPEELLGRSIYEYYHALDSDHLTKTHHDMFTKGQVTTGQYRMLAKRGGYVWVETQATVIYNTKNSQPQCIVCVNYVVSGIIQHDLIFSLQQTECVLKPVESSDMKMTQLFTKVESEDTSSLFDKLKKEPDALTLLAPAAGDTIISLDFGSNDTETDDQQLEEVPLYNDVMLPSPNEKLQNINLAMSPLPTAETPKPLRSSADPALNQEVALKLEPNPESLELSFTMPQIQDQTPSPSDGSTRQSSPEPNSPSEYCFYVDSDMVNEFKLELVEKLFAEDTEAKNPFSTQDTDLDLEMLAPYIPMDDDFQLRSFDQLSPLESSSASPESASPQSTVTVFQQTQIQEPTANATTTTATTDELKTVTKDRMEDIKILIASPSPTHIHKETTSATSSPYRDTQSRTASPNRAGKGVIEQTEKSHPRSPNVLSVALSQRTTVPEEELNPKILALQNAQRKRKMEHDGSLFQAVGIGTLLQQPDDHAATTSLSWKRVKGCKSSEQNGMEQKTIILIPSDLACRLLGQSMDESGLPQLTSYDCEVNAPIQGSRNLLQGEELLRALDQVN
Chain of Cytochrome P450 3A7 (Homo sapiens) (P24462 whole entry, looked up): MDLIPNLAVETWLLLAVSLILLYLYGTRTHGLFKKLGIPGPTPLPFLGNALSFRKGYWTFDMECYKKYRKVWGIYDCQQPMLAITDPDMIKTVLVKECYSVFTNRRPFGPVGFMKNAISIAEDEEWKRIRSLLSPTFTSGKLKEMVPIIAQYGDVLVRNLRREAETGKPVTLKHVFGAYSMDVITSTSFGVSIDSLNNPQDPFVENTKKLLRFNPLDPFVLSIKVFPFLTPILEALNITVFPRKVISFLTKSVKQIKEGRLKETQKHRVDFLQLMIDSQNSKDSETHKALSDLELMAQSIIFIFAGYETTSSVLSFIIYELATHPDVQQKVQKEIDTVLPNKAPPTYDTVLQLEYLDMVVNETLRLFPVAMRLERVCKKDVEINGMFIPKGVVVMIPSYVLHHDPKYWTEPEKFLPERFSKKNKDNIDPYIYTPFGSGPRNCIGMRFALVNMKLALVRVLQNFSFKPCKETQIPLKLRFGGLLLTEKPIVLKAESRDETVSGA

C=CC(=C)CCC=C(C)C
inactive: all assays above

O=C(O)c1cccc(N(Cc2cccnc2)c2ccc(OC(F)F)c(OC(F)F)c2)c1
active: [2] 5.18 µM | [4] 43.5 µM | [7] 50 µM | [11] 87 µM | [13] 4.48 µM
inactive: all other assays above

CCCC(=O)OCC
inactive: all assays above

COCCOCCOCCOC
inactive: all assays above

COc1ccc2sc(C(=O)Nc3nnn[nH]3)c(OC(C)C)c2c1
inactive: [3] | [4] | [8] | [10] | [15] | [17]
active: [1] 50 µM | [2] 91.6 µM | [5] 13.2 µM | [6] 22 µM | [7] 74.8 µM | [9] 87.2 µM | [11] 83.9 µM | [12] 1.17 µM | [13] 96.5 µM | [14] 50 µM | [16] 80.8 µM | [18] 76.2 µM | [19] 9.47 µM | [20] 72 µM

CN(C)c1ccc(Cc2ccc(N(C)C)cc2)cc1
active: [1] 90.8 µM | [2] 50 µM | [3] 89 µM | [4] 2.5 µM | [9] 11.6 µM | [12] 50 µM | [16] 50 µM
inactive: all other assays above

O=C(NS(=O)(=O)/C=C/c1ccccc1)c1ccc(F)cc1Cl
active: [2] 22.3 µM | [4] 11.3 µM | [9] 28.7 µM | [11] 2.67 µM | [13] 23.4 µM
inactive: all other assays above
